In all, about 360,000 compounds went through this assay and about 11,000 (3.1%) were called active. Rule as the data show it: active = activity change below about -30%; inactive = the rest. What follows is part of a selection rich in actives, with near analogues and random picks from the rest.
Each compound was assayed against D(1A) dopamine receptor (Homo sapiens) (UniProt P21728) (assay: Antagonist of Human D 1 Dopamine Receptor: qHTS). Conditions: HEK293 TREx D1 cells, calcium flux, dopamine EC80; at 10 µM; hits give low values.
Chain of D(1A) dopamine receptor (Homo sapiens) (P21728 whole entry, looked up): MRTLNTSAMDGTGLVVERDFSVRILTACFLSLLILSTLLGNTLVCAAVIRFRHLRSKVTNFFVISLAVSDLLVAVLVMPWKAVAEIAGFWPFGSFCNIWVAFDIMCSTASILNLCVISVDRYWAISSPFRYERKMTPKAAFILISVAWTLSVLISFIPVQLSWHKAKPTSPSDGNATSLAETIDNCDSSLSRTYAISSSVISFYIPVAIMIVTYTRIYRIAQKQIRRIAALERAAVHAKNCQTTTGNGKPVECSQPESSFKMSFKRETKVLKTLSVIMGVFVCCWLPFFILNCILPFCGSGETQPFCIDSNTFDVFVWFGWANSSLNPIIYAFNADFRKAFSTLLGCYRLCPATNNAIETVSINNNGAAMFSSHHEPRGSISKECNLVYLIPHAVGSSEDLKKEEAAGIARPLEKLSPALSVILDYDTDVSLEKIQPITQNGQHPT
Method in brief: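 Compound effects on dopamine-evoked calcium signalling were measured in tetracycline-induced HEK293 Trex D1 cells. Dopamine at EC80 followed a 180 s compound pre-read, and fluorescence was tracked kinetically for 180 s more.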
`Cc1ccc(C)c(S(=O)(=O)N2CC(=O)Nc3ccccc32)c1` was tested, and the activity change, negative = inhibition was -34.4% (active). In the case of `CCc1ccc(S(=O)(=O)c2nnn3c2nc(NCc2ccccc2OC)c2cc(Cl)ccc23)cc1`, the activity change, negative = inhibition is reported as 2.93% (inactive). With `Cc1c(C(=O)N2CC(C)OC(C)C2)sc2nc(-c3ccccc3)cn12` (stereo not drawn) the activity change, negative = inhibition was -32.4% (active). In the case of `COc1ccc(S(=O)(=O)NCCSc2nnnn2-c2ccccc2)cc1`, the activity change, negative = inhibition is reported as -6.65% (inactive). For `COc1ccc(-n2c(=O)c3ccccc3n(Cc3ccccc3Cl)c2=O)cc1`, the activity change, negative = inhibition was -11.1% (inactive). In the case of `Cc1cc(C(=O)N/N=C/c2ccc(O)c([N+](=O)[O-])c2)c(C)n1-c1ccc(F)cc1`, the activity change, negative = inhibition is reported as -30% (active). For `CC1CCN(c2ccc([N+](=O)[O-])c(SCCO)c2)CC1`, the activity change, negative = inhibition was -30.7% (active). In the case of `NS(=O)(=O)c1ccc(CCNC(=S)Nc2ccc(S(N)(=O)=O)cc2)cc1`, the activity change, negative = inhibition is reported as -10.1% (inactive). For `CCN1CCN(CC(=O)Nc2sc3c(c2C#N)CCC3)CC1`, the activity change, negative = inhibition was -11.5% (inactive). `Cc1cccc(CNC(=O)c2cnc3sc(N4CCCCC4)nn3c2=O)c1` was tested, and the activity change, negative = inhibition was 1.97% (inactive). `COc1ccc(-n2ccn(CC(=O)Nc3ccc(C)c(C)c3)c(=O)c2=O)cc1OC` was tested, and the activity change, negative = inhibition was -0.573% (inactive). With `CC(=O)N1CCCc2ccc(NS(=O)(=O)c3ccc(F)cc3F)cc21` the activity change, negative = inhibition was 8.04% (inactive). For `CCc1ccc(NC(=O)c2nn(-c3ccc(C)cc3)c(=O)n(C)c2=O)cc1`, the activity change, negative = inhibition was -19.1% (inactive). With `CCOC(=O)[C@H]1[C@H]2COc3cc(OC)ccc3[C@@H]2N2C(=O)N(c3ccc(Br)cc3)C(=O)[C@@]12C` the activity change, negative = inhibition was -55.7% (active). For `O=C(NCc1ccco1)c1nc2ncccn2n1`, the activity change, negative = inhibition was 8.67% (inactive). For `O=C(Cc1ccc(Cl)cc1)Nc1ccc2nn(-c3ccc(Cl)cc3)nc2c1`, the activity change, negative = inhibition was -2.04% (inactive). `CCOc1ccccc1CNS(=O)(=O)c1cc(-c2cc(C)no2)ccc1C` was tested, and the activity change, negative = inhibition was 50.5% (inactive). With `Cn1c(Nc2ccccc2)cc(=O)n(C)c1=O` the activity change, negative = inhibition was 4.71% (inactive). `N#CC(C(=O)c1ccc(S(=O)(=O)N2CCCCCC2)cc1)c1nc2ccccc2[nH]1` (stereo not drawn) was tested, and the activity change, negative = inhibition was -22.2% (inactive). In the case of `COc1ccc(CNC(=O)c2ccc3c(O)c(S(=O)(=O)c4ccccc4)c(=O)[nH]c3c2)cc1`, the activity change, negative = inhibition is reported as 5.97% (inactive). `CN1CCN(c2ccc([N+](=O)[O-])c(Sc3nc4ccccc4[nH]3)c2)CC1` was tested, and the activity change, negative = inhibition was -1.85% (inactive). In the case of `CCOC(=O)C(Cc1ccccc1)NC(=O)CCc1c(C)nc2c(c(C)nn2-c2ccc(C)c(C)c2)c1C` (stereo not drawn), the activity change, negative = inhibition is reported as -20.6% (inactive). For `COc1ccc2oc(=O)c(-c3cn4c(n3)sc3cc(OC)ccc34)cc2c1`, the activity change, negative = inhibition was 2.94% (inactive). In the case of `Cc1c(Cl)cccc1NC(=O)C1CCCN(c2ncnc3onc(C)c23)C1` (stereo not drawn), the activity change, negative = inhibition is reported as -3.12% (inactive). With `COc1cccc(-c2nnc(SCC(=O)N3CCC(C)CC3)o2)c1` the activity change, negative = inhibition was 2.47% (inactive). With `COc1ccc(-c2nc3c(c(SCC(=O)Nc4ccc(C(=O)O)cc4)n2)Cc2ccccc2O3)cc1` the activity change, negative = inhibition was -4.63% (inactive). In the case of `COc1ccc(NC(=O)Cn2c(=O)n(Cc3ccc(C(=O)NCc4ccccc4Cl)cc3)c(=O)c3ccccc32)cc1`, the activity change, negative = inhibition is reported as -5.19% (inactive). `CCOc1ccc(C(=O)Nc2ccc3nc4c(c(Nc5ccccc5OC)c3c2)CCCC4)cc1` was tested, and the activity change, negative = inhibition was -7.4% (inactive). For `Cc1ccc(NC(=O)CSc2nc3ccccc3c3nc(CCn4cncc4C)nn23)cc1F`, the activity change, negative = inhibition was -2.83% (inactive). `O=S(=O)(NCCOc1cccc2cccnc12)c1ccc(F)cc1` was tested, and the activity change, negative = inhibition was 6.87% (inactive). `FC(F)(F)Oc1ccc(NC(=S)NCc2ccccc2)cc1` was tested, and the activity change, negative = inhibition was -19.3% (inactive). `O=C(CCCc1ccccc1)NCc1ccccc1` was tested, and the activity change, negative = inhibition was -7.61% (inactive). In the case of `O=C1CN(C(=O)Nc2ccccc2C(F)(F)F)C(c2ccccc2)c2c(sc3c2CCCC3)N1` (stereo not drawn), the activity change, negative = inhibition is reported as -10.2% (inactive). With `COc1cc(OC)c(NC(=O)N2CC3CCCN3c3ccccc32)cc1Cl` (stereo not drawn) the activity change, negative = inhibition was 46.3% (inactive). For `CC1CCCN(S(=O)(=O)c2ccc3[nH]c(=O)cc(C(=O)NCCc4ccc(Cl)cc4)c3c2)C1` (stereo not drawn), the activity change, negative = inhibition was 15.9% (inactive). With `CCc1ccc(NC(=O)c2cc3c(=O)n(Cc4cccnc4)ccc3nc2C)cc1` the activity change, negative = inhibition was -4.72% (inactive). For `O=C(CCS(=O)(=O)c1ccc2c(c1)NC(=O)CO2)Nc1cccc(C(F)(F)F)c1`, the activity change, negative = inhibition was 1.28% (inactive). For `O=C(CSc1oc(-c2ccco2)nc1S(=O)(=O)c1ccccc1)c1ccc(Cl)cc1`, the activity change, negative = inhibition was -17.4% (inactive). With `CCCNC(=O)c1ccc(N2CCC3(CC2)CC(c2cccc(Br)c2)=NO3)c(NC(=O)c2ccco2)c1` the activity change, negative = inhibition was -2.71% (inactive). In the case of `COc1ccc(NC(=O)CCN2CCN(CCO)CC2)cc1`, the activity change, negative = inhibition is reported as -14% (inactive). With `CCCCNC(=O)CSc1nccn1Cc1ccccc1` the activity change, negative = inhibition was 23.5% (inactive). With `Cc1c(C(=O)NC(C)C2CC3CCC2C3)cccc1[N+](=O)[O-]` (stereo not drawn) the activity change, negative = inhibition was 18.8% (inactive). In the case of `COC(=O)c1ccccc1NC(=O)c1cnn(-c2ccc(F)cc2)c1-n1cccc1`, the activity change, negative = inhibition is reported as 15% (inactive). `O=C(CCCN1CCc2[nH]c3ccc(F)cc3c2C1)c1ccc(F)cc1` was tested, and the activity change, negative = inhibition was -73% (active). With `CC1CCCN(Cc2c(O)ccc3c(=O)c(Oc4ccc(C(C)(C)C)cc4)c(C(F)(F)F)oc23)C1` (stereo not drawn) the activity change, negative = inhibition was 11.8% (inactive). For `CCOc1c2ccc(C(=O)NCc3ccc4c(c3)OCO4)cc2nn1C`, the activity change, negative = inhibition was 3.09% (inactive). In the case of `COc1ccc(N(C)S(=O)(=O)c2ccc3c(c2)CC(C)N3C(=O)C2CC2)c(OC)c1` (stereo not drawn), the activity change, negative = inhibition is reported as -41.8% (active). `CC(C)NC(=O)/C(C#N)=C\c1ccc(N(C)C)c(Br)c1` was tested, and the activity change, negative = inhibition was -4.83% (inactive). With `CCN(CC)S(=O)(=O)c1cc(C(=O)Nc2ccccn2)ccc1C` the activity change, negative = inhibition was 5.43% (inactive). In the case of `CCc1nc2cccnc2n1-c1ccc(CC(=O)Nc2c(C)cccc2C)cc1`, the activity change, negative = inhibition is reported as 0.844% (inactive). With `Cc1onc(-c2ccc(F)cc2F)c1C(=O)Nc1cccc(C(F)(F)F)c1` the activity change, negative = inhibition was -7.14% (inactive). For `Oc1ccc(-c2csc(Nc3cccnc3)n2)cc1`, the activity change, negative = inhibition was -30.4% (active). With `Cc1ccc(C(=O)CC2(O)C(=O)N(CCc3ccccc3)c3ccc(Br)cc32)cc1` (stereo not drawn) the activity change, negative = inhibition was 12.6% (inactive). For `COc1ccc(Nc2ncc3c(n2)CCN(C(=O)OC(C)(C)C)C3)cc1`, the activity change, negative = inhibition was -16.1% (inactive). With `CN1CCN(c2oc(-c3ccc(COc4ccc(Cl)cc4)o3)nc2C#N)CC1` the activity change, negative = inhibition was -30.2% (active). In the case of `Cc1cc(-c2ccc(S(=O)(=O)N3CCc4ccccc4C3)s2)on1`, the activity change, negative = inhibition is reported as -15.7% (inactive). `O=C(Cc1ccc(Cl)cc1)NCc1nc(-c2ccccc2)no1` was tested, and the activity change, negative = inhibition was -12.9% (inactive). With `COc1ccc(CNc2cc(C)cc(C)c2)cc1OC` the activity change, negative = inhibition was -45.1% (active). `O=C1C=C(c2cc(C(F)(F)F)cc(C(F)(F)F)c2)C[C@@H](c2ccc3c(c2)OCO3)C1` was tested, and the activity change, negative = inhibition was -12.8% (inactive). In the case of `COc1ccc(C(=O)NCCc2ccc(S(N)(=O)=O)cc2)cc1OC`, the activity change, negative = inhibition is reported as -31% (active). For `CCc1cccc(NC(=O)CCC(=O)O)c1`, the activity change, negative = inhibition was -45.7% (active). With `O=C(CCc1nc(CN2CCN(S(=O)(=O)c3ccc(F)cc3)CC2)no1)N1CCCCC1` the activity change, negative = inhibition was 11.3% (inactive). With `CCOC(=O)c1cccc(NC(=O)c2cc(S(=O)(=O)N3CCCC(C)C3)cn2C)c1` (stereo not drawn) the activity change, negative = inhibition was -6.74% (inactive). With `COc1ccc(CNC(=O)C2CCN(S(=O)(=O)N3CCOCC3)CC2)cc1` the activity change, negative = inhibition was -42.3% (active). In the case of `Cc1ccc(Cl)cc1NC(=O)CSc1nccn1C`, the activity change, negative = inhibition is reported as -34.7% (active). In the case of `Cn1cccc1/C=C1\SC(=S)N(NC(=O)c2ccc(Cl)cc2)C1=O`, the activity change, negative = inhibition is reported as -34% (active). For `O=C(NCc1cccnc1)C(=O)NCC(c1cccnc1)N1CCN(c2ccccc2)CC1` (stereo not drawn), the activity change, negative = inhibition was 2.98% (inactive). `COc1ccc(OC)c(NC(=O)CSC2=Nc3ccccc3C3=NC(CC(=O)NCc4ccc(F)cc4)C(=O)N23)c1` (stereo not drawn) was tested, and the activity change, negative = inhibition was 2.28% (inactive). For `NC1=NC(c2cc(F)cc(F)c2)n2c(nc3ccccc32)N1` (stereo not drawn), the activity change, negative = inhibition was 0.602% (inactive). `Cc1ccc(C(=O)CS(C)(=O)=O)cc1` was tested, and the activity change, negative = inhibition was -33.3% (active). In the case of `Cc1ccc(C)c(S(=O)(=O)n2nc(C)c(S(=O)(=O)N3CCC(C)CC3)c2C)c1`, the activity change, negative = inhibition is reported as 6.24% (inactive). With `Cc1ccccc1NC(=O)Cc1nc(COC(=O)c2cccnc2Cl)cs1` the activity change, negative = inhibition was -12% (inactive). With `Cc1cccc(NC(=O)CN(c2ccc(C(C)C)cc2)S(=O)(=O)c2c(C)nn(C)c2C)c1C` the activity change, negative = inhibition was -5.46% (inactive). For `Cc1ccc(-c2cc(C(F)(F)F)c(C#N)c(SCC(=O)Nc3ccccc3)n2)cc1`, the activity change, negative = inhibition was -36.2% (active). `COc1cccc(C(=O)Nc2ccc3oc(-c4ccc5ccccc5c4)nc3c2)c1` was tested, and the activity change, negative = inhibition was 7.96% (inactive). With `CCn1c2ccccc2c2nnc(N3CCN(c4cc(C)ccc4C)CC3)nc21` the activity change, negative = inhibition was -7.14% (inactive). `Cc1c(CNC(C)c2ccccc2)c(C(=O)O)c(C)n1Cc1c(F)cccc1Cl` (stereo not drawn) was tested, and the activity change, negative = inhibition was 18.6% (inactive). `Cc1cc(C)nc(NC(=O)/C=C/c2ccc(Cl)cc2)n1` was tested, and the activity change, negative = inhibition was 4.01% (inactive). For `Cc1ccc(C)n1-c1nnc(N2CCC(C(=O)NCc3ccccc3Cl)CC2)s1`, the activity change, negative = inhibition was -0.53% (inactive). For `Cn1nnnc1Sc1ncnc2scc(-c3ccccc3[N+](=O)[O-])c12`, the activity change, negative = inhibition was -0.145% (inactive). For `Cc1nc(N2CCOCC2)c2c(C(=O)NCc3cccc(Cl)c3)c(C)oc2n1`, the activity change, negative = inhibition was 6.25% (inactive). With `Oc1cc2c(cc1O)CN(C(=S)NCCc1ccc(Cl)cc1)CCC2` the activity change, negative = inhibition was -90.5% (active). With `CCN(Cc1ccccc1)S(=O)(=O)c1cc(C(=O)O)ccc1OC` the activity change, negative = inhibition was 27.7% (inactive). In the case of `CC(Oc1ccc(Cl)cc1Cl)C(=O)/C=C/N(C)C` (stereo not drawn), the activity change, negative = inhibition is reported as -37.2% (active). With `COc1ccc(-c2nc(Cn3c(=O)cc(C)c4c(C)nn(-c5ccccc5)c43)c(C)o2)cc1OC` the activity change, negative = inhibition was 0.18% (inactive). `COc1ccc(C(CC(=O)N2CCN(c3ccccc3)CC2)c2c(O)cc(OC)cc2OC)cc1` (stereo not drawn) was tested, and the activity change, negative = inhibition was 29.6% (inactive). `Cc1ccc(CSc2nc3[nH]ncc3c(=O)[nH]2)cc1` was tested, and the activity change, negative = inhibition was -7.82% (inactive). In the case of `CCc1ccccc1NC(=O)CSc1nnc(-c2ccccc2)c(-c2ccccc2)n1`, the activity change, negative = inhibition is reported as 6.16% (inactive).
% is scaled to controls: 0 for no effect and ±100 for the full control effect.
